From PubChem BioAssay (EPA / NIEHS) come the findings set out here.

Where “and” joins values, the source holds several entries; their conditions need not be identical. Equal entries are not always repeated. Inconclusive results are not listed. Calls of active or inactive are those of the source. The calls were made as follows, unless noted: active = hit-call score of the fitted dose curve at least 0.9, where 1 is the maximum; inactive = score below 0.9.

Assay [1] in a line: ATG_NFI_CIS: Attagene CIS-FACTORIAL HepG2 Assay for human Nuclear Factor I (NFI) (AID 2282989). As to conditions: HepG2 cis-regulatory reporter, NFI response element transcription; actives raise or lower the signal. A digest of the protocol:
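After transient transfection of HepG2 with cis-promoter reporter constructs and 24 h dosing, RNA is reverse-transcribed, amplified, 6-FAM end-labelled and HpaI-digested before capillary analysis. Bidirectional curve fitting against DMSO.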

Assay [2] addresses Myc proto-oncogene protein (Homo sapiens) (UniProt P01106). As to the kind of experiment: ATG_Myc_CIS: Attagene CIS-FACTORIAL HepG2 Assay for human Myelocytomatosis (Myc) Proto-Oncogene Transcription Factor (AID 2282990). As to conditions: HepG2, Attagene cis-reporter transcription factor activity; actives raise or lower the signal. A digest of the protocol:
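Read-out: fluorescent reporter mRNA fragments resolved by capillary electrophoresis after RT-PCR. Human HepG2 liver cells carried transfected cis-element reporter units and were dosed for 24 h. Gain or loss of signal fitted relative to DMSO baseline.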

The nature of assay [3]: ATG_NRF2_ARE_CIS: Attagene CIS-FACTORIAL HepG2 Assay for human Nuclear Factor Erythroid 2 Related Factor 2 (NFR2) response to Antioxidant Response Elements (ARE) (AID 2282992). As to conditions: HepG2 Attagene ARE/NRF2 reporter, transcription factor activity; actives raise or lower the signal. The procedure, abridged:
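Fluorescence intensity of reporter-specific cDNA fragments, separated by capillary electrophoresis, reflects mRNA induction in transfected HepG2 cells at 24 h. Activity is fitted bidirectionally, DMSO serving as baseline.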

Assay [4] deals with human Peroxisome Proliferator-activated Receptor delta (PPARd), PPARD (gene 5467) (UniProt Q03181). As to the kind of experiment: ATG_PPARd_TRANS: Attagene TRANS-FACTORIAL HepG2 Assay for human Peroxisome Proliferator-activated Receptor delta (PPARd) (AID 2283002; active = hit-call score of the fitted dose curve at least 0.9, where 1 is the maximum). A digest of the protocol:
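Read-out: reporter mRNA induction, quantified by fluorescent RT-PCR products resolved by capillary electrophoresis. Human HepG2 liver cells carried transiently transfected Gal4-UAS reporter constructs with chimeric NR-Gal4 fusions. Cells were dosed for 24 h; DMSO served as baseline.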

The target of assay [5] is human Retinoic Acid Receptor beta (RARb), RARB (gene 5915) (UniProt P10826). As to the kind of experiment: ATG_RARb_TRANS: Attagene TRANS-FACTORIAL HepG2 Assay for human Retinoic Acid Receptor beta (AID 2283004; active = hit-call score of the fitted dose curve at least 0.9, where 1 is the maximum). The procedure, abridged: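 Induction of reporter mRNA from a chimeric RARb-Gal4 construct was measured by RT-PCR, FAM labelling, HpaI digestion and capillary electrophoresis. Measurements followed 24 h compound treatment of transiently transfected human HepG2 liver cells, with DMSO as baseline.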
Chain of human Retinoic Acid Receptor beta (RARb), RARB (gene 5915) (P10826 whole entry, looked up, the tested form may be a part): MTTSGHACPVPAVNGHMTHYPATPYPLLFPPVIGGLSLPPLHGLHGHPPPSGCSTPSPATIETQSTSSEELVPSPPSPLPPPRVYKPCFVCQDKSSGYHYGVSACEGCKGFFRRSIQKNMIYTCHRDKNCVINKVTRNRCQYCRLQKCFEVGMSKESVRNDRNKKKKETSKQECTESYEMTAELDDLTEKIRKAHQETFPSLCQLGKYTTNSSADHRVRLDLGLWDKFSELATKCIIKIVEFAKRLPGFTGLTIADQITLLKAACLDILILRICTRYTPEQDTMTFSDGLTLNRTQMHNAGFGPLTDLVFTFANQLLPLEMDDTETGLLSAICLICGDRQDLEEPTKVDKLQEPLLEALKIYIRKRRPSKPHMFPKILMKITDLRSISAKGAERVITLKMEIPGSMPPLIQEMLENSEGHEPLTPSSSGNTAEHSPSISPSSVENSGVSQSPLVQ

The target of assay [6] is Retinoic acid receptor alpha (Homo sapiens) (UniProt P10276). As to the kind of experiment: ATG_RARa_TRANS: Attagene TRANS-FACTORIAL HepG2 Assay for human Retinoic Acid Receptor alpha (RARa) (AID 2283005; active = hit-call score of the fitted dose curve at least 0.9, where 1 is the maximum). The procedure, abridged: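 HepG2 transiently transfected with multiplex GAL4-UAS reporter units including a human RARa–GAL4 chimera; 24 h compound exposure. Reporter mRNA quantified by RT-PCR, 6-FAM labeling and capillary electrophoresis; gain of signal versus DMSO.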
Chain of Retinoic acid receptor alpha (Homo sapiens) (P10276 whole entry, looked up, the tested form may be a part): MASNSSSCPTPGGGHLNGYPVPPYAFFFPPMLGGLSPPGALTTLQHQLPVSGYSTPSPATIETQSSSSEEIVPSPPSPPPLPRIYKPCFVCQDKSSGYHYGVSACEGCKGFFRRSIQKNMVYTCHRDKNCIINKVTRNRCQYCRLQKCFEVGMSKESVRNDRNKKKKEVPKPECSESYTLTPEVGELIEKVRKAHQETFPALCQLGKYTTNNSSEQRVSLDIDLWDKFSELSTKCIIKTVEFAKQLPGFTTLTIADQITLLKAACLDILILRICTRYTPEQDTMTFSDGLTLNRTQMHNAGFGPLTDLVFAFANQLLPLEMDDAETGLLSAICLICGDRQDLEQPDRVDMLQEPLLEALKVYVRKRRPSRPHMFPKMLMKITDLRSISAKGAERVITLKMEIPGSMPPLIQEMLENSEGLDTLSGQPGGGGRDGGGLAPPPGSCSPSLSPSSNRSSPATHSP

Assay [7] concerns the target Nuclear receptor subfamily 1 group I member 2 (Homo sapiens) (UniProt O75469). As to the kind of experiment: ATG_PXR_TRANS: Attagene TRANS-FACTORIAL HepG2 Assay for human Pregnane X Receptor (PXR) (AID 2283008; active = hit-call score of the fitted dose curve at least 0.9, where 1 is the maximum). A digest of the protocol:
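Transient HepG2 transfectants carrying multiplexed reporter transcription units; PXR activity read through a Gal4 chimera. 24 h exposure. RT-PCR/CE fluorescence; upward curve fit referenced to DMSO.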

For assay [8], the target named is human Retinoic Acid Receptor gamma (RARg), RARG (gene 5916) (UniProt P13631). Description: ATG_RARg_TRANS: Attagene TRANS-FACTORIAL HepG2 Assay for human Retinoic Acid Receptor gamma (RARg) (AID 2283009; active = hit-call score of the fitted dose curve at least 0.9, where 1 is the maximum). A digest of the protocol:
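Readout: reporter transcript levels via RT-PCR, 6-FAM primer-extension labelling, HpaI digestion and capillary electrophoresis. Cells: HepG2 carrying transfected RARg-GAL4 chimera plus UAS reporter set. Dosing 24 h; DMSO negative control.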

The target of assay [9] is Peroxisome proliferator-activated receptor gamma (Homo sapiens) (UniProt P37231). Description: ATG_PPARg_TRANS: Attagene TRANS-FACTORIAL HepG2 Assay for human Peroxisome Proliferator-activated Receptor-gamma (PPARg) (AID 2283007; active = hit-call score of the fitted dose curve at least 0.9, where 1 is the maximum). The procedure, abridged: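 HepG2 cells transiently transfected with multiplexed GAL4-UAS reporter units and exogenous chimeric NR-Gal4 proteins; reporter mRNA quantified after 24 h compound exposure by RT-PCR, fluorescent labelling, HpaI digestion and capillary electrophoresis; gain-of-signal fitted versus DMSO baseline.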
Chain of Peroxisome proliferator-activated receptor gamma (Homo sapiens) (P37231 whole entry, looked up, the tested form may be a part): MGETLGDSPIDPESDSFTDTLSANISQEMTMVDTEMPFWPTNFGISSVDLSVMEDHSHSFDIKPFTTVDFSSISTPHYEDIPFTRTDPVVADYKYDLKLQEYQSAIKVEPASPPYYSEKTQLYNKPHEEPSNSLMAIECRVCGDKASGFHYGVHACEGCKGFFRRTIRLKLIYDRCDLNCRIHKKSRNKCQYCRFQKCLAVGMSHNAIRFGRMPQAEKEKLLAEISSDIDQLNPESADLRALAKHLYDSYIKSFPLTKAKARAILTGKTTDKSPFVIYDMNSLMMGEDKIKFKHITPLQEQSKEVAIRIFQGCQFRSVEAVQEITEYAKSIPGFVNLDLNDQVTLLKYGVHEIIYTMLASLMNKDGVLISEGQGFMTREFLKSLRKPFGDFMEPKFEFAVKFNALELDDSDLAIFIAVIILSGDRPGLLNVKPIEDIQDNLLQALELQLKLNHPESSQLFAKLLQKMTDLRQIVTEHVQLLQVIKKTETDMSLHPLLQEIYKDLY

The nature of assay [10]: ATG_Oct_MLP_CIS: Attagene CIS-FACTORIAL HepG2 Assay for human Octamer-Binding Transcription Factor (Oct) (AID 2282993). As to conditions: HepG2 Attagene cis-factorial Oct reporter, mRNA; actives raise or lower the signal. A digest of the protocol:
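Cells of the HepG2 line express promoter-controlled reporter sequences whose mRNA levels, after 24 h treatment, are measured by RT-PCR and capillary electrophoresis. Increases and decreases are scored relative to DMSO.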

The target of assay [11] is human RAR-related Orphan Receptor beta (RORb), RORB (gene 6096) (UniProt Q92753). As to the kind of experiment: ATG_RORb_TRANS: Attagene TRANS-FACTORIAL HepG2 Assay for human RAR-related Orphan Receptor beta (RORb) (AID 2283010; active = hit-call score of the fitted dose curve at least 0.9, where 1 is the maximum). The procedure, abridged:
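HepG2, transient MRTU transfection (GAL4-UAS reporters, exogenous NR-Gal4 chimeras); 24 h compound exposure; total RNA → RT-PCR → 6-FAM primer extension → HpaI digest → CE fluorescence. Positive direction vs DMSO baseline.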

The target in assay [12] is Cellular tumor antigen p53 (Homo sapiens) (UniProt P04637). Description: ATG_p53_CIS: Attagene CIS-FACTORIAL HepG2 Assay for human p53 Transcription Factor (AID 2282994). As to conditions: HepG2 p53 cis-element reporter, Attagene mRNA; actives raise or lower the signal. A digest of the protocol: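 Transiently transfected HepG2 (multiple cis reporter transcription units); exposure 24 h; reporter RNA via RT-PCR, 6-FAM extension, 2 h HpaI digest at 37 C, CE detection; DMSO baseline.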
Chain of Cellular tumor antigen p53 (Homo sapiens) (P04637 whole entry, looked up): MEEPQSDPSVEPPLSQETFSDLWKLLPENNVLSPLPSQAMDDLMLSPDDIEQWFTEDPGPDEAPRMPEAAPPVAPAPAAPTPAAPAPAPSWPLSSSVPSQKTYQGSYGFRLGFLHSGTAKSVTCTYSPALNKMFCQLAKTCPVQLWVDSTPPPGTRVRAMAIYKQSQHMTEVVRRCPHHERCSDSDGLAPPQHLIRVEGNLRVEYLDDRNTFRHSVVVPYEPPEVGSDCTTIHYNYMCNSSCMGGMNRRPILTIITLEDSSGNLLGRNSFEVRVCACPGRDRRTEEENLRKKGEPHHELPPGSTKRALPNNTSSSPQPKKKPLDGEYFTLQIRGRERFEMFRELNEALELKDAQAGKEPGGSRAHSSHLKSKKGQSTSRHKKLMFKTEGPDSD

Assay [13] concerns the target human Peroxisome Proliferator-activated Receptor alpha (PPARa), PPARA (gene 5465) (UniProt Q07869). As to the kind of experiment: ATG_PPARa_TRANS: Attagene TRANS-FACTORIAL HepG2 Assay for human Peroxisome Proliferator-activated Receptor alpha (PPARa) (AID 2283001; active = hit-call score of the fitted dose curve at least 0.9, where 1 is the maximum). The procedure, abridged:
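Transient HepG2 transfection, GAL4-UAS reporters, NR-Gal4 chimeras; 24 h compound exposure. Readout: reporter transcripts by RT-PCR, 6-FAM primer extension, HpaI digest, capillary electrophoresis. Positive direction vs DMSO baseline.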

A short description of assay [14]: BSK_3C_TissueFactor: BioMAP Diversity Plus: 3C Assay for Tissue Factor Biomarker Activity (AID 2282997). The conditions noted are these: BioMAP 3C HUVEC, tissue factor biomarker readout; actives raise or lower the signal. A digest of the protocol:
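Tissue factor on primary human umbilical vein endothelium was read by ELISA 24 h after dosing, gain or loss relative to DMSO. Cytotoxicity ran alongside via SRB (0.1%, TCA-fixed, 560 nm).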

Assay [15] in a line: BSK_3C_uPAR: BioMAP Diversity Plus: 3C Assay for Urokinase-type plasminogen activator receptor (uPAR) Biomarker Activity (AID 2282998). As to conditions: BioMAP 3C HUVEC, uPAR biomarker ELISA; actives raise or lower the signal. The procedure, abridged:
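Endothelial primary cells of human umbilical vein origin received test chemical; 24 h later uPAR was assayed by ELISA. Fitting was bidirectional, DMSO as negative control.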

Assay [16] in a line: BSK_3C_VCAM1: BioMAP Diversity Plus: 3C Assay for Vascular cell adhesion molecule 1 (VCAM1) Biomarker Activity (AID 2282999). The conditions noted are these: BioMAP 3C HUVEC, VCAM1 ELISA, cytokine-stimulated; actives raise or lower the signal. A digest of the protocol:
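HUVEC primary cells, 24 h compound exposure; VCAM-1 by ELISA; gain/loss of signal fitted bidirectionally vs DMSO baseline.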

Assay [17] can be described thus: BSK_4H_Eotaxin3: BioMAP Diversity Plus: 4H Assay for Eotaxin 3 Biomarker Activity (AID 2283000). As to conditions: primary human endothelial cells (HUVEC); actives raise or lower the signal. The procedure, abridged:
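Human umbilical vein endothelial cells (BSK_4H system) dosed with test chemical; Eotaxin-3 (CCL26) measured by ELISA 24 h after dosing. Bidirectional curve fitting relative to DMSO negative control as baseline.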

Read-out in assay [18]: Intercellular Adhesion Molecule 1 (ICAM1), ICAM1 (gene 3383)
As to the kind of experiment: BSK_3C_ICAM1: BioMAP Diversity Plus: 3C Assay for Intercellular Adhesion Molecule 1 (ICAM1) Biomarker Activity (AID 2283003). The conditions noted are these: primary human endothelial cells (HUVEC); actives raise or lower the signal. A digest of the protocol:
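ELISA read-out of ICAM-1; HUVEC (primary human), 3C system, 24 h post-dosing; bidirectional fit vs DMSO baseline.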

The nature of assay [19]: BSK_3C_Proliferation: Cell Proliferation Assessment in the BioMAP Diversity Plus: 3C Assay (AID 2283006).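 Also: potency may reflect either rise or fall in cell number versus DMSO.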 The conditions noted are these: primary human endothelial cells (HUVEC). A digest of the protocol: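 HUVEC, sub-confluent; 48 h chemical exposure; 10% TCA fix, 0.1% SRB stain, A560 total protein. Gain or loss of signal fitted both directions vs DMSO control.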

Chain of human Retinoic Acid Receptor gamma (RARg), RARG (gene 5916) (P13631 whole entry, looked up, the tested form may be a part): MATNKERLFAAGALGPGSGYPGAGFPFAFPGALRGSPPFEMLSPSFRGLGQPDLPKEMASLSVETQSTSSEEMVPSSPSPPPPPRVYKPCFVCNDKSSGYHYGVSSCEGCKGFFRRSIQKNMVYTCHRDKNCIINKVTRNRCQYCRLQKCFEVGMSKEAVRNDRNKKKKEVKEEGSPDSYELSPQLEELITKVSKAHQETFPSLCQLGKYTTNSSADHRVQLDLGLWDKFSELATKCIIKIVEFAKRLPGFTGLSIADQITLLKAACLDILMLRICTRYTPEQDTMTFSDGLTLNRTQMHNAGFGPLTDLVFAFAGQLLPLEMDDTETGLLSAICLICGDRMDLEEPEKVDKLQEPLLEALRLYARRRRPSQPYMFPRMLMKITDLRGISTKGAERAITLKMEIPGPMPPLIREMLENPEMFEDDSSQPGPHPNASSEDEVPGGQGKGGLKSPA
Chain of human RAR-related Orphan Receptor beta (RORb), RORB (gene 6096) (Q92753 whole entry, looked up, the tested form may be a part): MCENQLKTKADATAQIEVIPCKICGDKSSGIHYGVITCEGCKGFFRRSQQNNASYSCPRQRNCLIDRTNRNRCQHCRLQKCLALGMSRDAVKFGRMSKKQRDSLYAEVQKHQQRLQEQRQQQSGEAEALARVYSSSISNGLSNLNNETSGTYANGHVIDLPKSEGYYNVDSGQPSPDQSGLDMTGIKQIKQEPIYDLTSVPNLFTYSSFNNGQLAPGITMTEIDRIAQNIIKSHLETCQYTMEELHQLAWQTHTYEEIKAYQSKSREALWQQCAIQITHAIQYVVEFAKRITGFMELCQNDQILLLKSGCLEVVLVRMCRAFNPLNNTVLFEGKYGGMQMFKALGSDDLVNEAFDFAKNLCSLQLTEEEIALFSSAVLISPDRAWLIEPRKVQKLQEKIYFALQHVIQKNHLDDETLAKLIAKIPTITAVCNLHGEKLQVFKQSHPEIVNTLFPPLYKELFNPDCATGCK
Chain of Myc proto-oncogene protein (Homo sapiens) (P01106 whole entry, looked up, the tested form may be a part): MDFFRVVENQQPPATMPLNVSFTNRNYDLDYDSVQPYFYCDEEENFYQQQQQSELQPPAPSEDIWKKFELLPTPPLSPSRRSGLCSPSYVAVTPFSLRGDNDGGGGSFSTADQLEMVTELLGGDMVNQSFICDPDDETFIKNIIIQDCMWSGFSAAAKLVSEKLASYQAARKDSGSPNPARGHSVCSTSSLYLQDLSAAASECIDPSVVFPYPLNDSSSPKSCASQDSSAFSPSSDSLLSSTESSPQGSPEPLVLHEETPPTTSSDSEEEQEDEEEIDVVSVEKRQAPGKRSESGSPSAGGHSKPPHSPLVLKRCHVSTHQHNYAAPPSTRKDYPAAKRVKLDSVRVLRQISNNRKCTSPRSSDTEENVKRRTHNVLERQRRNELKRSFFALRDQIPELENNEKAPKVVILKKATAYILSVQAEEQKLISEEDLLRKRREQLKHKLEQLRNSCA
Chain of human Peroxisome Proliferator-activated Receptor alpha (PPARa), PPARA (gene 5465) (Q07869 whole entry, looked up, the tested form may be a part): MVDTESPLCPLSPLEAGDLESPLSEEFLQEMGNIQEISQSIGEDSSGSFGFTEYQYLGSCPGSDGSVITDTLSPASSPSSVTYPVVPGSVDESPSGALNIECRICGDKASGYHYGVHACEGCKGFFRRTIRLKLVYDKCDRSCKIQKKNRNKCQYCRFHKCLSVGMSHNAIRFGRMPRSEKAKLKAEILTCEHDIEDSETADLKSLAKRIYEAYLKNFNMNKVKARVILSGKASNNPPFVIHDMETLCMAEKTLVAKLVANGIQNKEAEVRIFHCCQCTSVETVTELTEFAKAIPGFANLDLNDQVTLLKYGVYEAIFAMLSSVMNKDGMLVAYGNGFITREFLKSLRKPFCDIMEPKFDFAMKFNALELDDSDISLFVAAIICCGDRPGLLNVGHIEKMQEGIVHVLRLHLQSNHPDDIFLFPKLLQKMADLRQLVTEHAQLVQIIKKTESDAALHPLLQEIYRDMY
Chain of Nuclear receptor subfamily 1 group I member 2 (Homo sapiens) (O75469 whole entry, looked up, the tested form may be a part): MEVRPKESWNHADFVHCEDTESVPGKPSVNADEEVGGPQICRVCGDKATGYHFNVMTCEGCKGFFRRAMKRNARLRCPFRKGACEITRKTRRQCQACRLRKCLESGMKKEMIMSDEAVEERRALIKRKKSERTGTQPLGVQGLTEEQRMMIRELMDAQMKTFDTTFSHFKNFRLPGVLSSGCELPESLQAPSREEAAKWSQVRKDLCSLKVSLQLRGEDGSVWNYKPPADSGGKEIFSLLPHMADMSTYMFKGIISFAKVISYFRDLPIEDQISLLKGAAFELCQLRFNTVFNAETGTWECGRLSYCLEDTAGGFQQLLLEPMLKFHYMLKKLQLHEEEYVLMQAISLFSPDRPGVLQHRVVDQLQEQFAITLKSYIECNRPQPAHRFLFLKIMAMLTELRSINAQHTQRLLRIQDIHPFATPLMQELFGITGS
Chain of human Peroxisome Proliferator-activated Receptor delta (PPARd), PPARD (gene 5467) (Q03181 whole entry, looked up, the tested form may be a part): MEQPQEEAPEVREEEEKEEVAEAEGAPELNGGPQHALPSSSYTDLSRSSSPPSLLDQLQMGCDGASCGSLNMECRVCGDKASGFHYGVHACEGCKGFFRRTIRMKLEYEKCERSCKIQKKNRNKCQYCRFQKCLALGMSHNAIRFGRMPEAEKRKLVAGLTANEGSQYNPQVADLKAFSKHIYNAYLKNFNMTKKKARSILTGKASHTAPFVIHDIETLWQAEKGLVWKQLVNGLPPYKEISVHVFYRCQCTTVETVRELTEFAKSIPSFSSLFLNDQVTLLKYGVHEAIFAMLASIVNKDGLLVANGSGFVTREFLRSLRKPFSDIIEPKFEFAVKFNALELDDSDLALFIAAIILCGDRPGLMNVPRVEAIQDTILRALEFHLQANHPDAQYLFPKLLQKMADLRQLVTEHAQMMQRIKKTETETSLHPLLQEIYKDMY

Consider `CCCCCCCCCCCCCCCC(=O)OCC`, for which the compound was called inactive in assay [1], in [2], in assay [3], in assay [4], in assay [5] and in assay [6]. In addition, the call in [7] and in [8] was inactive.

As to `CC(=O)OC1C2(C)CCC(C2)C1(C)C` (stereo not given), the call in [1], in assay [2], in [3], in assay [4], in assay [9] and in assay [7] was inactive.

On to `CC(C)(C)c1ccc(N)cc1`, for which the compound was classed as inactive in [1], in [2], in assay [3], in assay [10], in assay [9] and in [7]. The compound was classed as inactive in [11].

Turning to `C=C(C)[C@H]1CC=C(C)CC1`, the result in assay [1], in assay [2], in assay [3], in assay [10], in [6] and in [8] was inactive. The result in assay [11] was inactive.

For the compound `O=C1CCCCCN1SSN1CCCCCC1=O`, the half-maximal activity concentration (AC50) in [1] is 153 µM (active). In addition, the compound was called inactive in assay [2], in [10], in assay [12], in [13] and in [9].

For `CCOC(=O)c1ccc(N(C)C)cc1`, the result in assay [1], in assay [2], in assay [10] and in assay [13] was inactive. Also, the AC50 in assay [7] is 27.5 µM (active).

For `CCOC(=O)c1ccccc1C(=C1C=C(Br)C(=O)C(Br)=C1)c1cc(Br)c(O)c(Br)c1`, the AC50 in assay [1] is 22.4 µM (active); in [12], 48.3 µM (active); in assay [14] it was 18.6 µM (active) and 9.69 µM (active); in [15] it was 20 µM (active) and 17.9 µM (active); in assay [16], 22.9 µM (active) and 21.4 µM (active); in assay [17], 22.7 µM (active) and 23 µM (active). For the same compound, the AC50 in [18] is 21.1 µM (active) and 21.2 µM (active); in assay [19] it was 20.1 µM (active) and 19.1 µM (active); in [9], 3.1 µM (active). For the same compound, the outcome in assay [2] and in assay [7] was inactive.

In the case of `Cc1cc(=O)n(-c2ccccc2)n1C`, the call in assay [1], in [2], in [3], in assay [10], in assay [7] and in assay [8] was inactive. Moreover, the outcome in [11] was inactive.

In the case of `Cc1ccc(N/N=c2\c(=O)cc/c(=N/Nc3ccc(S(=O)(=O)O)cc3)c2=O)c(C)c1`, the call in assay [1], in [2], in [3], in [12], in assay [13] and in assay [9] was inactive. The compound was classed as inactive in assay [7] and in [11].
